aSyn UTR act: Activators via SNCA 5'UTR binding, MLPCN; alpha-synuclein 5'UTR reporter, activators screen; activity score, % (tested at 7.5 µM), hits read low; 300,000 compounds, 7.1% hits; in the data active means activity score below about -60%
An asterisk follows results filed as active. These entries were drawn from the full list.

SMILES	aSyn UTR act
N#CCC(=O)N/N=C\c1ccc(OC/C=C/c2ccccc2)cc1	-146*
O=C(Cc1ccccc1F)Nc1ccccc1-c1ccccc1	-85*
COCCNC(=O)CSc1nc2ccc(N3CCOCC3)cc2c(=O)n1Cc1ccc(OC)cc1	-80*
CC(C)COC(=O)c1ccc(NC(=O)C2C3CCC(C3)C2C(=O)O)cc1 (stereo not given)	-131*
CCn1c(O)c(/C=C2\C=Nc3ccccc32)sc1=O	-245*
COc1cccc(/C=C2\CCC(C3CCCC3)C2=O)c1OC (stereo not given)	-163*
Cn1nc(OC(=O)Nc2ccc(Cl)cc2)cc1C(F)(F)F	-85*
COC(=O)C1=C(C)Nc2ccc(C)cc2S1	-64*
Cc1nnc(SC(=O)N2c3ccccc3Sc3ccccc32)s1	-66*
O=[N+]([O-])c1cc(Cl)ccc1-c1nc(-c2ccncc2)no1	-143*
CN(C)CCCNc1cc(C(C)(C)C)nc2c(-c3ccc(Cl)cc3)cnn12	108
O=C(CCc1nnc(CCCc2ccccc2)o1)N1CCCCCC1	-149*
CC(=O)N1CCC(=NNc2nc3ccccc3[nH]2)CC1	-66*
CCCc1nnc(NC(=O)c2c(O)c3c([nH]c2=O)CCCC3)s1	-75*
NC(=NCCc1ccccc1)NC(=O)c1cc(Cl)ccc1O	-108*
COC(=O)Cn1c(SCc2ccccc2)nc2ccccc21	-166*
O=C(NNC(=S)Nc1ccccc1Cl)c1ccccc1Br	-94*
CN(C(=O)c1ccc(S(=O)(=O)c2cccc(Cl)c2)c([N+](=O)[O-])c1)C1CCCCC1	-86*
CC(C)c1ccc(Nc2ncccc2C(=O)O)cc1	-101*
Cc1ccnc(NC(=O)c2cnc(Cl)c(Cl)c2)c1	-62*
COc1cc(N)ccc1NC(=O)c1cc2ccccc2o1	-136*
O=C(NCC(=O)N1CCCCC1)c1ccc(Cl)cc1Cl	-117*
COCCn1c(C)cc(C(=O)CSc2nc3ccccc3c(=O)n2Cc2ccco2)c1C	-176*
Cc1cccc(CC(=O)NCC2CCCCC2)c1	-71*
C=CCC1(CC=C)CCCN1C(=O)c1cc(COc2ccc(C)nc2)on1	-78*
SMILES	aSyn UTR act
COc1ccc(/C=C/C(=O)Nc2ccccc2)cc1OC	-140*
CC(=O)Nc1cnc(NC(=O)c2cccc(F)c2)cc1C	-148*
COc1ccccc1-c1cc(C(=O)N2CCCC2)no1	-133*
CCOC(=O)N/N=C\c1ccccc1OC/C=C/c1ccccc1	-95*
O=C(NCCc1c[nH]c2ccccc12)c1cnc2sccn2c1=O	-152*
COc1ccc(NC(=O)c2ccccc2C)cc1	-132*
CCOC(=O)C1(Cc2ccccc2Cl)CCN(C(=O)c2cc(C)on2)CC1	-83*
Cc1ccc(-n2cc3c(=O)n(C)c(=O)n(C)c3c2)cc1C	-107*
O=C(CSc1nnc(NC(=O)c2ccc(F)cc2)s1)NC1CC1	-79*
CC(=O)c1ccc(OC(C)c2nc3ccccc3s2)cc1 (stereo not given)	-89*
COc1ccc(Cl)cc1NC(=O)CN(C)CC(=O)Nc1ccccc1N1CCOCC1	112
O=C(Nc1nc2cc3c(cc2s1)OCO3)C1=COCCO1	95
N#CCC(=O)N/N=C/c1ccc(OCc2ccccc2)cc1	-66*
Cc1ccccc1-c1nnc(-c2cccs2)o1	-116*
Brc1ccc(-c2noc(CCc3ccccc3)n2)o1	-119*
COc1ccc2cc(CCNC(=O)c3cccs3)c(=O)[nH]c2c1	-138*
Cc1nc2ccc(NC(=O)Cc3cccs3)cc2s1	-148*
O=C(Nc1c(F)cc(F)cc1Br)c1cc(-c2ccc(O)cc2)on1	-101*
CN(C)S(=O)(=O)c1ccc(C(=O)NCCOc2ccc(F)cc2)cc1	-99*
COc1cc(SC)ccc1C(=O)Nc1ncc(Cl)cc1Cl	-91*
O=C(CSc1nnc(NC(=O)c2ccccc2F)s1)NCC1CCCO1 (stereo not given)	-72*
CCOC(=O)c1c2c(n(C)c1C)C(=O)C(=O)c1ccc(Br)cc1-2	110
COc1ccc(/C=C2\SC(=O)N(CCNC(=O)C3CCN(S(=O)(=O)c4cccs4)CC3)C2=O)cc1	-113*
COc1ccc(C2/C=C\CN(C(=O)Nc3ccc(C(F)(F)F)cc3)CC(=O)N2Cc2ccc(F)cc2)cc1 (stereo not given)	71
Fc1ccc(/C=N/NC(=S)Nc2cccnc2)cc1F	-86*
SMILES	aSyn UTR act
CCN1C/C(=C/c2ccc(N3CCOCC3)cc2)C(=O)/C(=C/c2ccc(N3CCOCC3)cc2)C1	-412*
CC(=O)c1csc(Nc2ccccc2Cl)n1	-121*
CCC(=O)C1CCCN(C(=O)CCc2nnc(-c3ccc(C(C)=O)s3)o2)C1 (stereo not given)	-88*
CC[C@H]1OC(=O)C[C@@H](O)[C@H](C)[C@@H](O[C@@H]2O[C@H](C)C[C@H](N(C)C)[C@H]2O)[C@@H](CC=O)C[C@@H](C)C(=O)C=C[C@]2(C)O[C@H]2[C@@H]1C	-147*
CC(=O)Nc1ccc(-c2nnc(SCC(=O)c3ccc4c(c3)Cc3ccccc3-4)n2C)cc1	-62*
Cn1c(=N)n(CC(=O)c2ccccc2)c2ccccc21	90
COc1ccc2c(c1)CCC1C2=NN(/C(C)=C/C(C)=O)C1c1cccc(F)c1 (stereo not given)	-66*
COc1ccccc1OCCNC(=O)c1cc(F)c(F)cc1Cl	-76*
N=c1oc2cc(O)ccc2cc1C(=O)Nc1ccc(F)cc1	-148*
NC(N)=NS(=O)(=O)c1ccc(N/C=C/C(=O)c2ccc(Cl)c(Cl)c2)cc1	-119*
Cc1ccc(C(=O)Nc2ccc3ccccc3c2)cc1	66
COc1ccc(Oc2c(Cl)cnn(-c3ccc(Cl)c(Cl)c3)c2=O)cc1	73
O=C(c1cc(-c2cccc(O)c2)on1)N1CCCCCC1	-119*
Oc1c(C2=NCCNC(C(F)(F)F)=C2)ccc2ccccc12	-193*
Fc1ccc(/C=N/Nc2ccccn2)cc1	-120*
O=C(Nc1ccccc1)Nc1ccc(Br)c(Cl)c1	-126*
O=C(/C=C/c1ccccc1)Nc1cccnc1Cl	-84*
Cc1ccc(NC(=O)CN(C)C(=O)Cn2ncc(Cl)c(Cl)c2=O)cc1	82
Cc1cc(N2CCOCC2)nc2ccc(NC(=O)CCC(=O)N3CCN(c4cccc(C(F)(F)F)c4)CC3)cc12	-72*
Nc1ccc2nc(-c3ccccc3)[nH]c2c1	-126*
Cc1c(C(=O)Nc2nc3ccccc3[nH]2)oc2ccc(Br)cc12	-158*
CC(=O)c1cccc(NC(=O)c2cnn(-c3ccccc3)c2C)c1	-181*
COc1cc(NC(=O)c2cccs2)cc(OC)c1	-90*
O=C(NNC(=O)c1cc2ccccc2cc1O)c1cccs1	-193*
CC(C)(C)C1CCc2c(sc(NC(=O)c3ccncc3)c2C(N)=O)C1 (stereo not given)	-131*
SMILES	aSyn UTR act
O=C(CSc1nc2ccccc2n1S(=O)(=O)c1ccccc1)N1CCCCC1	-100*
CCOC(=O)c1c(C)[nH]c(C(=O)Nc2ccc(C)c(Cl)c2)c1C	-108*
CCC(=O)c1ccc(N2CCC(C)CC2)c(F)c1	-99*
COc1ccc(/C(C)=N/Nc2nc3ccccc3nc2C)cc1	-67*
Cc1cc(C)c(S(=O)(=O)Nc2cc(SCC(=O)O)c(O)c3ccccc23)cc1C	67
CCCC(=O)Nc1nc(-c2ccc(OC)cc2)cs1	-123*
O=C(c1cc([N+](=O)[O-])ccc1N1CCCCC1)N1CCc2ccccc21	81
Clc1ccc(COn2nnc3ccccc32)c(Cl)c1	-151*
Cc1c(Cl)cccc1NC(CC(=O)c1ccccc1)C(=O)O (stereo not given)	-102*
CCOCC(=O)Nc1c(C(=O)Nc2ccc(OC)cc2OC)oc2ccccc12	-82*
Oc1ccc(-c2nccc(-c3ccc(Cl)cc3)n2)cc1	-84*
CCCc1nnc(-c2ccc(OC)cc2)o1	-67*

Screening results (PubChem)
